High-throughput results (PubChem)
Shown are actives, neighbours in structure and some others; about 2.3% of the full set was active somewhere.
PP1 inh – PP1-alpha phosphatase inhibitors, primary screen, counter-screen for PP5 inhibitor project, biochemical, fluorescence, OMFP substrate, single point. Serine/threonine-protein phosphatase PP1-alpha catalytic subunit (Homo sapiens), P62136. purified PP1alpha. inhibition, % at 6.7 µM. 320,000 tested, 0.9% active. AID 2235, 2010;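 active = inhibition above the mean inhibition of all tested compounds plus 3 SD, computed separately for each screening campaign, cut at about 15% in these data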
Target sequence (P62136 whole entry, looked up): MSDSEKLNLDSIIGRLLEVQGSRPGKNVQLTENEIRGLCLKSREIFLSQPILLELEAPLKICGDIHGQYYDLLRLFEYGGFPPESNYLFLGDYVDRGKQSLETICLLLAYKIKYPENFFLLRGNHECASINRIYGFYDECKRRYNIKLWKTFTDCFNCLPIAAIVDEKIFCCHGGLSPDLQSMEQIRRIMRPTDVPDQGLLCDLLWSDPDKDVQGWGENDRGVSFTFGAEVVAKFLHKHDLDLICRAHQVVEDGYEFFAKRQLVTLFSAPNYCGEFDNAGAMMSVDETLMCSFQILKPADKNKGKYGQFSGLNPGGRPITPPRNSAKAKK
ZTA counter – blocks Epstein-Barr virus ZTA, an EBNA-1 counter-screen. P03206. ZTA-DNA binding, fluorescence polarization. inhibition, % at 11 µM. 320,000 tested, 0.15% active. AID 2234; in the data active = inhibition above about 33%
EBNA-1 inh – EBNA-1 DNA-binding inhibitors, primary screen, biochemical, fluorescence polarization; 300,000 tested, 0.34% active; AID 1950, 2009; inhibition, % at 14.8 µM; in the data active = inhibition above about 28%
PP5 primary – PP5 phosphatase inhibitors, primary screen, biochemical, fluorescence; 320,000 tested, 0.18% active; Serine/threonine-protein phosphatase 5 (Homo sapiens), P53041; purified PP5c, OMFP substrate fluorescence; inhibition, % at 6.7 µM;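 active = inhibition above the campaign's mean inhibition across all tested compounds plus 3 SD, cut at about 9.5% in these data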
bovine MsrA act – bovine MsrA enzyme activators, primary screen, biochemical, absorbance, HTS | Methionine sulfoxide reductase A (Bos taurus) | purified bovine MsrA, absorbance read-out | activation, % at 10.6 µM | 360,000 tested, 0.3% active | AID 602163, 2012; in the data active = activation above about 7.5%
MsrA inhibitor – bovine MsrA enzyme inhibitors, primary screen, biochemical, absorbance, HTS | Methionine sulfoxide reductase A (Bos taurus) | purified bovine MsrA, absorbance read-out | inhibition, % at 15.5 µM | 360,000 tested, 0.75% active | AID 651718, 2012; in the data active = inhibition above about 4.5%
EBNA-1 inh conf – EBNA-1 DNA-binding inhibitors, retest, confirmation, biochemical, fluorescence polarization, triplicate; shares compounds with EBNA-1 inh; Recombinant EBNA-1 DBD, Cy5-DNA fluorescence polarization; inhibition, % at 14.8 µM; 830 tested, 35% active;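 active = mean inhibition across replicates above a set limit taken from the earlier primary screen, cut at about 28% in these data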
ZTA counter trip – EBV Zta DNA binding inhibitors, counter-screen for EBNA-1 inhibitor project, biochemical, fluorescence polarization, triplicate; shares compounds with EBNA-1 inh; 830 tested, under 10 active; inhibition, % at 11.1 µM; Zta-ZRE DNA binding, Cy5 fluorescence polarization;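 active = mean inhibition over triplicates above a set limit taken from the primary EBNA-1 screen, cut at about 37% in these data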;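 note: purified full length Zta protein with Cy5 labeled ZRE DNA probe; inhibitors lower polarization by freeing the labeled DNA probe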
Each line names hits and unclear results; the compound was inactive in the other large screens (follow-up assays come after a bar, where shown).

O=C(Cn1cnc2ccccc2c1=O)Nc1ccc(S(=O)(=O)N2CCCC2)cc1	none
CCOC(=O)Cc1csc(NC(=O)Cn2cnc3c2c(=O)n(C)c(=O)n3C)n1	none
O=C(N/N=C/c1ccc(O)cc1)c1cncc(Br)c1	none
COc1cc2c(cc1OC)-c1cc(Nc3ccccc3C)nc(=O)n1CC2	none
CC(=O)NC(c1ccc2ccccc2c1)c1ccc2cccnc2c1O (stereo unspecified)	none
O=C(c1ccc2oc(Cc3ccc(Cl)cc3)nc2c1)N1CCCCC1CCO (stereo unspecified)	none
CN1CCN(c2ccc(-c3cccc(NC(=O)COc4ccc(Cl)cc4Cl)c3)nn2)CC1	EBNA-1 inh 28 | EBNA-1 inh conf 51 | ZTA counter trip inactive
Cc1ccc(S(=O)(=O)N(CC(=O)N/N=C\c2cccs2)c2cccc3cccnc23)cc1	EBNA-1 inh 32.5 | EBNA-1 inh conf 28.3 | ZTA counter trip inactive
CCOC(=O)Cn1cnc2c(cnn2-c2ccc(OC)cc2)c1=O	none
COc1ccc(CNc2nc3ccc(C)cc3s2)c(OC)c1OC	none
CCCN(CCC)c1nc(-c2ccccn2)nc2ccccc12	none (no result: PP1 inh, ZTA counter, EBNA-1 inh, PP5 primary)
O=C(CSc1ncnc2c1oc1ccccc12)Nc1cccc(Cl)c1	none
CCSc1nnc(NC(=O)[C@H](C)NC(=O)c2ccccc2Cl)s1	none
Cc1cccc(NC(=O)CNC(=O)COc2ccc(C(=O)c3ccc(F)cc3)cc2)c1C	EBNA-1 inh 41.5 | EBNA-1 inh conf inactive | ZTA counter trip inactive
COc1ccc(NS(=O)(=O)c2ccc(O)c(NC(=O)c3ccc(S(=O)(=O)N4CCCCCC4)cc3)c2)cc1	EBNA-1 inh 28.3 | EBNA-1 inh conf inactive | ZTA counter trip inactive
O=C1COc2ccc(C(=O)COC(=O)c3cc(S(=O)(=O)NCc4ccccc4)ccc3O)cc2N1	EBNA-1 inh 31 | EBNA-1 inh conf inactive | ZTA counter trip inactive
CCOC(=O)c1sc(NC(=O)COc2ccc3c(c2)OCO3)nc1C	EBNA-1 inh 64.8 | EBNA-1 inh conf 124.1 | ZTA counter trip inactive
O=C(NN=Cc1ccc(F)c(F)c1)c1ccc(NS(=O)(=O)c2cccs2)cc1	none (no result: PP1 inh, ZTA counter, EBNA-1 inh, PP5 primary)
COc1ccc(NC(=O)c2ccc3c(c2)CCN3S(=O)(=O)c2ccccc2)c(OC)c1	EBNA-1 inh 28.3 | EBNA-1 inh conf inactive | ZTA counter trip inactive
CCc1cccc(CC)c1NC(=O)COC(=O)/C(C#N)=C/c1ccc(OC)cc1	EBNA-1 inh 45.9 | EBNA-1 inh conf inactive | ZTA counter trip inactive
COCCCNC(=O)c1c(N)n(-c2ccc(S(N)(=O)=O)cc2)c2nc3ccccc3nc12	EBNA-1 inh 113.5 | EBNA-1 inh conf 64.8 | ZTA counter trip inactive
COc1ccc(C(=O)NC(=S)N(C)Cc2ccccc2)cc1Br	EBNA-1 inh 45.5 | EBNA-1 inh conf inactive | ZTA counter trip inactive
COc1cc(C)ccc1OCc1cc(C(=O)N2CCC(c3ccc(F)cc3)C2)no1 (stereo unspecified)	EBNA-1 inh 31.0 | EBNA-1 inh conf inactive | ZTA counter trip inactive
CCOC(=O)c1ccc(NC(=O)Cn2c(-c3nonc3N)nc3ccccc32)cc1	EBNA-1 inh 30.8 | EBNA-1 inh conf 32.0 | ZTA counter trip inactive
O=C(CSc1n[nH]c(-c2ccco2)n1)Nc1sc2c(c1C(=O)Nc1ccccc1)CCCC2	EBNA-1 inh 36.3 | EBNA-1 inh conf inactive | ZTA counter trip inactive
COC(=O)[C@H](CC(C)C)NC(=O)NCCC1=CCCCC1	none
